Out of some 69,000 compounds screened, about 950 (1.4%) showed an effect of 50% or more. The sample as a whole holds a higher share of strong results than the screen did.
These compounds were tested on Mycobacterium tuberculosis (assay: Cornell M. t heat shock assay; further: in the data most compounds retested in dose-response had high values).
Format: functional, organism-based
Design: dose or concentration left out as unconfirmed

| SMILES | Percent Effect [%] |
| --- | --- |
| CC(C)C(=O)N1CCC(n2nc(-c3ccco3)ccc2=O)CC1 | 1.271 |
| O=C(NCCn1ccnc1)c1cccc(Br)c1 | 24.48 |
| CCn1ccc(-c2cc(NCCCOc3ccccc3C)nc(C)n2)n1 | 105.6 |
| Clc1cccc(N2CCC(NCc3cc[nH]n3)C2)c1 (stereo unspecified) | -2.653 |
| C=C(C)COc1cccc(CNCc2nc3ccccc3c(=O)[nH]2)c1 | 22.25 |
| CCOCC(=O)N1CCC(c2cc3ncccc3c(O)n2)CC1 | -9.964 |
| Cc1ccn(-c2ccccc2NCc2ccccn2)n1 | 31.75 |
| CNc1cncc(C2CCCN2Cc2ccccn2)n1 (stereo unspecified) | -4.503 |
| Cc1ccc(CN2CC[C@H]3NC(=O)CC[C@@H]32)o1.O=C(O)C(F)(F)F | -7.125 |
| O=C(NCc1ccco1)[C@H]1CC[C@@H]2[C@@H](CCN2C2CCC2)O1.O=C(O)C(F)(F)F | -4.585 |
| O=C(O)C(F)(F)F.O=C(O)C(F)(F)F.O=C(O)C(F)(F)F.c1ccc(N2CC3(CCN(Cc4cccnc4)C3)C2)nc1 | -1.371 |
| COc1cccc(S(=O)(=O)NC(=O)CCC2CCCC2)c1 | 97.07 |
| Cc1cccnc1CN(C)C(C(=O)O)c1ccc(-n2cccn2)cc1 (stereo unspecified) | 85.61 |
| Cc1cc(NCc2cc(C)oc2C(F)(F)F)n2nc(C)cc2n1 | 56.47 |
| O=C(O)C(F)(F)F.O=C(O)C(F)(F)F.O=S(=O)(c1cccnc1)N1C[C@H]2CCC[C@@]2(COc2ccccn2)C1 | -13.75 |
| CN(Cc1ccccc1OC(F)(F)F)C(=O)C1CC1 | 6.346 |
| Cc1nccn1CCCn1cncc1-c1ccc2c(c1)CCCN2C.Cl | -22.83 |
| Cc1ccc(C(=O)Nc2c(C(=O)N(C)C)nn(C)c2C)cc1 | -14.21 |
| Cc1nnc(N2CC[C@H]3C[C@H](C(=O)N(C)C)O[C@@H]3C2)s1.O=C(O)C(F)(F)F | 7.027 |
| O=C(O)C(F)(F)F.O=C(c1ccno1)N1CC[C@@H]2O[C@@H](COCCN3CCCC3)CC[C@@H]21 | -5.47 |
| Cc1cccc(CN2CCC3(CC2)NC(=O)CC3c2ccccc2)n1.O=C(O)C(F)(F)F (stereo unspecified) | -4.61 |
| Cc1nn(CC(=O)Nc2ccc(F)cc2)c(N)c1C#N | 51.75 |
| Cc1noc([C@@H]2C[C@H]3OCC[C@H]3N(S(=O)(=O)c3cccnc3)C2)n1.O=C(O)C(F)(F)F | -33.58 |
| Cc1cccc(C(=O)N2CCn3cnc(COCC4CC4)c3C2)c1 | 29.98 |
| NCC(=O)N1CCC(c2cncc(Oc3cccnc3)n2)CC1 | -6.248 |
| O=C(Cc1ccccc1)N1C[C@@H]2OCCN(CC3CCCO3)[C@@H]2C1.O=C(O)C(F)(F)F (stereo partly specified) | -18.47 |
